SMILES strings stand for the structures. Records with an inconclusive call do not appear. Entries that show only a call come without a potency. Active and inactive are the calls of the source. Calls come from the whole dose curve.

A short description of the experiment: qHTS assay to identify small molecule agonists of the endoplasmic reticulum stress response signaling pathway - cell viability counter screen (AID 1159517). Note: nearly all actives have a fitted effect of over 50% in size. As to conditions: ESRE-bla HeLa viability, CellTiter-Glo luminescence, 5 h; series mostly up to 61 µM. The source says: U.S. Tox21 Program National Center for Advancing Translational Sciences [NCATS] NIH Chemical Genomics Center [NCGC] U.S. Environmental Protection Agency [EPA] National Institutes of Environmental Health Sciences [NIEHS] National Toxicology Program [NTP] U.S. Food and Drug Administration [FDA] Tox21 Assay Overview: Endoplasmic Reticulum (ER) plays an important role in cellular signaling, protein folding/maturation, stress response, lipid biosynthesis, calcium storage and release etc. Under stress conditions, proteins in ER misfold or unfold, and leading to the expression of ER stress responsive genes. ER stress has been associated with a variety of pathophysiological conditions such as cancer, inflammation, neurodegenerative diseases, diabetes, ischemic heart disease etc. To identify the compounds that induce ER stress response, an ER stress reporter cell line, CellSensor ESRE-bla HeLa (Life Technologies, Carlsbad, CA) containing a beta-lactamase reporter gene under control of the Endoplasmic reticulum Stress Response Element (ESRE) was used to screen Tox21 10K compound library. The cytotoxicity of the Tox21 compound library against the ESRE-bla HeLa cell line was tested in parallel by measuring cell viability using the CellTiter-Glo assay in the same wells.
Tox21 Assay Protocol Summary: ESRE-bla HeLa cells were dispensed at 1,500 cells/6 uL of assay medium per well into black wall/clear-bottom 1536-well plates using a Multidrop Combi (ThermoFisher Scientific, Waltham, MA) dispenser. After the assay plates were incubated at 37 C and 5% CO2 for an overnight, 23 nL of compounds dissolved in DMSO, positive controls or DMSO only was transferred to the assay plate by a Pintool station (Kalypsys, San Diego, CA). The assay plates were incubated at 37 C and 5% CO2 for 5 hr. One uL of LiveBLAzer B/G FRET substrate (Life Technologies) was added using a FRD (Flying Reagent Dispenser, Aurora Discovery, San Diego, CA) and the plates were incubated at room temperature for 2 hr. Fluorescence intensity (405 nm excitation, 460 nm and 530 nm emissions) was measured using an Envision plate reader (PerkinElmer, Shelton, CT). For cytotoxicity, 4 ul/well of CellTiter-Glo reagent was added into the assay plates using an FRD. After 30 min incubation at room temperature, the luminescence intensity was measured using a ViewLux plate reader (PerkinElmer).
In the case of `CCOCCOCCOCCO`, the Potency result is “inactive”.

Turning to `Clc1ccccn1`, the Potency entry is “inactive”.

`CNC(=O)Oc1ccc2c(c1)[C@]1(C)CCN(C)[C@@H]1N2C`: the Potency entry is “inactive”.

Regarding `NCCNCCN`, the Potency result is “inactive”.

With `CC(=O)CCC=C(C)C`, the Potency result is “inactive”.

Take `CC(=O)c1ccc(O)cc1`: the Potency entry was “inactive”.

For the compound `CC1(C)NC(=O)NC1=O`, the Potency result was “inactive”.

Consider `CCCCOC(=O)c1ccc(N)cc1`, for which the Potency result is “inactive”.

On to `COc1ccc(OC)cc1`, for which the Potency entry was “inactive”.

Consider `CC(=O)OCc1ccco1`, for which the Potency entry is “inactive”.

On to `COc1ccc(CCC(C)=O)cc1`, for which the Potency result was “inactive”.

On to `O=C(O)c1ccc(C(=O)O)c(C(=O)O)c1`, for which the Potency entry is “inactive”.

For `CN(C)c1ccc(O)c2c1C[C@H]1C[C@H]3[C@H](N(C)C)C(=O)C(C(N)=O)=C(O)[C@@]3(O)C(=O)C1=C2O`, the Potency result is “inactive”.

As to `Cc1ccc(S(=O)(=O)N=C=O)cc1`, the Potency entry is “inactive”.

On to `CC(C)c1cccc(C(C)C)c1`, for which the Potency entry was “inactive”.

With `C[Si]1(C)O[Si](C)(C)O[Si](C)(C)O[Si](C)(C)O1`, the Potency result is “inactive”.

As to `CCCCCCCCCCO`, the Potency result was “inactive”.

Regarding `CC(C)(Oc1ccc(CCNC(=O)c2ccc(Cl)cc2)cc1)C(=O)O`, the Potency result is “inactive”.

`C=C(C)CNCC`: the Potency entry was “inactive”.

Regarding `c1ccc2c(c1)Cc1ccccc1-2`, the Potency result is “inactive”.

Turning to `CCCCC(C=O)CC` (stereo not given), the Potency result was “inactive”.

With `C[C@]12CCC(=O)C=C1CC[C@@H]1[C@@H]2[C@@H](O)C[C@@]2(C)[C@H]1CC[C@]2(O)C(=O)CO`, the Potency result was “inactive”.

Turning to `CC(=O)OCCOC(C)=O`, the Potency result is “inactive”.

As to `O=C(O)c1ccccc1C(=O)O`, the Potency entry was “inactive”.

`N#Cc1ccccc1`: the Potency entry is “inactive”.

As to `CCCCCCCCCCCCCCCCO`, the Potency entry is “inactive”.

`NCCN1CCNCC1`: the Potency entry is “inactive”.

Consider `CCO[Si](CCCN)(OCC)OCC`, for which the Potency entry was “inactive”.

As for `CCO[Si](CCC#N)(OCC)OCC`, the Potency result is “inactive”.

As for `COC(=O)c1cccnc1`, the Potency entry was “inactive”.

As for `COCCOC(=O)c1ccccc1C(=O)OCCOC`, the Potency entry was “inactive”.

On to `C=CCCCCCCCCC(=O)O`, for which the Potency result is “inactive”.

On to `O=C(O)c1cc2ccccc2cc1O`, for which the Potency entry is “inactive”.

As to `OCc1ccccc1`, the Potency result is “inactive”.

For `C=CC[N+](C)(C)CC=C`, the Potency result was “inactive”.

Take `C=Cc1ccc(C)cc1`: the Potency result was “inactive”.

As for `COc1ccc(C)cc1N`, the Potency entry was “inactive”.

In the case of `O=S(=O)(O)c1ccccc1`, the Potency result is “inactive”.

In the case of `O=S(=O)(O)c1ccc(N=Nc2c(O)ccc3cc(S(=O)(=O)O)ccc23)cc1`, the Potency result was “inactive”.

Consider `O=C(OCC1CCC2OC2C1)C1CCC2OC2C1` (stereo not given), for which the Potency result is “inactive”.

The values above are taken from PubChem BioAssay (Tox21).
